Results reported in PubChem BioAssay (NCI).
About 83,000 compounds went through this panel and 20% of them were active in at least one assay; those are over-represented in the sample as a whole.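 Assay: single dose, 48 h. Readout: percent growth (0 = no net growth; negative = cell death). Active: <10.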 Values without a mark were called inactive. The source made the active and inactive calls.

What was measured:
Assay in all cases: NCI-60 one-dose screen, 48 h (100 = growth as untreated, 0 = no growth, -100 = all killed)
Settings in all cases: 10 µM
[1] = system: NCI-H23 lung
[2] = system: NCI-H226 lung
[3] = system: NCI-H322M lung
[4] = system: HOP-62 NSCLC
[5] = system: NCI-H460 lung
[6] = system: NCI-H522 lung
[7] = system: A549/ATCC NSCLC
[8] = system: 786-0 renal
[9] = system: COLO 205 colon
[10] = system: DU-145 prostate
[11] = system: K-562 leukemia
[12] = system: MDA-MB-231 breast
[13] = system: SF-268 CNS
[14] = system: SF-295 CNS
[15] = system: SF-539 CNS
[16] = system: UACC-257 melanoma
[17] = system: M14 melanoma
[18] = system: MALME-3M melanoma
[19] = system: RXF 393 renal
[20] = system: HOP-92 NSCLC

| SMILES | growth [1] | growth [2] | growth [3] | growth [4] | growth [5] | growth [6] | growth [7] | growth [8] | growth [9] | growth [10] | growth [11] | growth [12] | growth [13] | growth [14] | growth [15] | growth [16] | growth [17] | growth [18] | growth [19] | growth [20] |
| --- | --- | --- | --- | --- | --- | --- | --- | --- | --- | --- | --- | --- | --- | --- | --- | --- | --- | --- | --- | --- |
| CC(C)(C)c1cc(O)c(C(C)(C)C)cc1O | 96.3% | 67.8% | 100% | 105% | 96.3% | 63.3% | 87.4% | 95.8% | 108% | 108% | 96.7% | 88.9% | 95.8% | 85.7% | 86.1% | 85.6% | 103% |  |  |  |
| COc1ccc(C(C)C=O)cc1 (stereo not drawn) | 106% | 111% | 122% | 107% | 108% |  | 105% | 107% | 115% | 109% | 104% | 110% | 114% | 115% | 99% | 117% | 109% | 133% | 139% |  |
| CC1CCC(C(=O)O)N1 (stereo not drawn) | 89.2% | 97.3% | 95.2% | 93.9% | 115% | 91.3% | 99.4% | 100% |  |  | 98.4% | 102% | 97.5% | 101% | 95% | 103% | 102% | 102% | 109% |  |
| CC1=CC(=O)c2ccccc2C1=O | 101% | 101% | 99.2% | 105% | 115% | 114% | 94.1% | 106% | 108% | 113% |  | 98.8% | 119% | 109% | 104% | 104% | 107% |  |  |  |
| Cc1cc(N2CCC(N3CCCC3)CC2)nc(/N=C(\N)Nc2ccc(Cl)c(Cl)c2)n1 | 56.8% | 84.6% | -30.6% (active) | -8.02% (active) | -67.8% (active) | -66.4% (active) | -22.1% (active) | -54.3% (active) | -82.3% (active) | 16.3% | -44.4% (active) | -58.1% (active) | -4.09% (active) | -96.2% (active) | -84.7% (active) | -78.5% (active) | -85.9% (active) |  | -69.7% (active) |  |
| OCc1cccc2ccccc12 | 101% | 112% | 121% | 104% | 112% |  | 108% | 109% | 114% | 108% | 99.3% | 112% | 107% | 117% | 95.7% | 109% | 110% | 132% | 146% |  |
| O=C(N/N=C/c1ccccc1O)Nc1nn[nH]n1 | 106% | 96.4% | 97% | 111% | 102% | 95.4% | 108% | 108% | 109% | 116% | 128% | 102% | 113% | 102% | 96.9% | 104% | 103% |  |  |  |
| Cc1ccc(Cl)cc1N1C(=O)CC(Sc2ccccc2N)C1=O (stereo not drawn) | 101% | 103% | 127% | 94.2% | 111% | 97% | 88.6% | 106% | 110% | 123% | 118% | 108% |  | 111% | 105% | 88.4% | 118% | 138% | 92.5% |  |
| O=C(Cc1nc2ccc([N+](=O)[O-])cc2nc1CC(=O)c1ccccc1)c1ccccc1 | 43.9% | 68% | 61% | 79.8% | 52.9% | 31.5% | 58.8% | 42% | 91.3% | 50.6% | 43.8% |  | 73.9% | 53% | 18.3% | 86.9% | 48.4% | 46.8% | 89.1% |  |
| CN(C)/N=C/c1ccccc1O | 113% | 98.6% | 89.7% | 109% | 100% | 96.2% | 104% | 92.8% | 112% | 125% | 120% | 106% | 106% | 112% | 94.6% | 109% | 106% | 109% |  |  |
| COc1cc(CN)ccc1O | 99.4% | 99.8% | 89.7% | 98.3% | 91.4% | 88% | 98.6% | 100% |  | 91.2% | 71.7% | 86.9% | 100% |  | 94.9% | 94.1% | 101% | 79.3% | 95% |  |
| O=C(O)CCCCNC(=O)c1ccccc1 | 91% | 92.3% | 106% | 90.8% | 106% | 89.4% | 98.4% | 97.5% | 108% | 110% | 89.3% | 99.1% | 102% | 95.1% | 99.8% | 107% | 98.8% | 110% |  |  |
| CC(C)C(C#N)(C(C)C)C(C)C | 104% | 104% | 107% |  | 102% | 92% | 97.1% | 113% | 109% | 111% | 114% | 104% | 98.1% | 103% | 104% | 96% |  | 92.9% | 115% | 95.5% |
| Cc1ccc(C(=O)c2ccccc2)c(C)c1 | 99.6% | 104% | 105% | 95% | 110% |  | 110% |  | 109% | 104% | 125% | 97.8% | 102% | 136% | 98.9% | 112% |  | 120% | 116% |  |
| C/C=C/CC(C)C(O)C1C(=O)NC(CC)C(=O)N(C)CC(=O)N(C)C(CC(C)C)C(=O)NC(C(C)C)C(=O)N(C)C(CC(C)C)C(=O)NC(C)C(=O)NC(C)C(=O)N(C)C(CC(C)C)C(=O)N(C)C(CC(C)C)C(=O)N(C)C(C(C)C)C(=O)N1C (stereo not drawn) | 20.1% | 5.76% (active) | 33.8% | 35.6% |  | 9.55% (active) | 17.2% | 41.9% | -72.8% (active) | 39% |  | -6.48% (active) | 38.3% | -16.7% (active) | -1.51% (active) | 1.79% (active) | 4.21% (active) |  |  |  |
| CN(C)C(C)(C)CC(C)(C)C | 103% | 99.7% | 116% | 104% | 108% |  | 108% | 100% | 106% | 99.5% | 96.5% | 101% | 103% | 104% | 94.1% | 117% | 105% | 94.2% | 103% |  |
| OC1OC(COC(c2ccccc2)(c2ccccc2)c2ccccc2)C(O)C(O)C1O (stereo not drawn) | 98.1% | 90.1% | 92.1% | 107% | 101% |  |  | 102% | 117% | 107% | 95.4% | 91.9% | 97.7% | 96.8% | 102% |  | 105% | 90.6% | 95.8% |  |
| O=c1[nH]n(-c2ccccc2)c(=O)cc1Cl | 106% | 93.6% | 114% | 108% | 109% |  | 102% | 103% | 104% | 116% | 103% | 97.2% | 101% | 114% | 97.7% | 97.1% | 106% | 99.9% | 113% |  |
| CC[N+](C)(CC)CCO | 107% | 92.7% | 104% | 92.6% | 105% |  | 94.1% | 99.5% | 114% | 112% | 99.6% | 98.6% | 112% | 99.5% | 108% |  | 104% | 103% | 88.5% |  |
